Test results published in PubChem BioAssay (NCATS).
Results filed as inconclusive are left out. A number with no mark means an inactive call. The source made the active and inactive calls. Calls come from the whole dose curve; as a rule, active = well fitted inhibition curve with a large enough effect; inconclusive = small, poorly fitted or top-dose-only effect; inactive = flat fitted curve, though single readings scatter.

These molecules were tested against Glutathione peroxidase 1 (Homo sapiens) (UniProt P07203) (assay: Primary qHTS Assay for Inhibitors of Recombinant Selenoprotein Glutathione Peroxidase 1 (GPX1) (AID 1845191; note: nearly all actives have a fitted effect of over 65% in size)). Conditions: recombinant GPX1, GR-coupled NADPH fluorescence, 15 min; series mostly up to 48.8 µM; activity, negative = inhibition: at the top concentration.
Summary of the method: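 10 nM GPX1 + cpd, 30 min RT; start w/ 1 mM GSH, 0.5 mM cumene hydroperoxide, 0.5 mM NADPH, 100 nM GR, 0.01% BSA; buffer 50 mM Tris-HCl pH 7.5, 2 mM EDTA, 150 mM NaCl; Fl 340/450, 0 & 15 min.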
% is set by controls: 0 for no effect and ±100 for the full control effect; potency is the fitted concentration of half-maximal effect.

Glutathione peroxidase 1 (Homo sapiens), sequence (P07203 whole entry, looked up): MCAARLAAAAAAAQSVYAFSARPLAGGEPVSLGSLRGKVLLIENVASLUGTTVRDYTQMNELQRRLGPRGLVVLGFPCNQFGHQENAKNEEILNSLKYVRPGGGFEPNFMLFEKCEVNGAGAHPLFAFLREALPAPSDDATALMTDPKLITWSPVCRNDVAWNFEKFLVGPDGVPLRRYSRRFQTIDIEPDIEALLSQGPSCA

SMILES	outcome	activity, negative = inhibition	Potency
CC1c2ccccc2CN1NC(=O)c1ccc(Cl)c(S(N)(=O)=O)c1 (stereo not given)	inactive	–	–
CC[N+]1(CC)CCC(=C(c2ccccc2)c2ccccc2)C1C (stereo not given)	inactive	–	–
Nc1c(NC/C=C\COc2cc(CN3CCCCC3)ccn2)c(=O)c1=O	–	-8.44% [at 27.7 µM]	–
C[C@H](CN1CCCC1)C(=O)c1ccc(C(F)(F)F)cc1	–	-5.32%	–
CO[C@]1(NC(=O)CSC(F)F)C(=O)N2C(C(=O)O)=C(CSc3nnnn3CCO)CO[C@H]21	inactive	–	–
CCCN(CCC)C(=O)C(CCC(=O)OCCCN1CCN(CCOC(=O)Cc2c(C)n(C(=O)c3ccc(Cl)cc3)c3ccc(OC)cc23)CC1)NC(=O)c1ccccc1 (stereo not given)	–	-17%	–
CCN(CC)CCOc1ccc(/C(=C(\Cl)c2ccccc2)c2ccccc2)cc1	–	–	inactive
COc1cc(C(=O)OC(COCCC(C)C)CN2CCOCC2)cc(OC)c1OC (stereo not given)	–	2.89%	–
Cc1cccc(N(C)C(=S)Oc2ccc3c(c2)CCC3)c1	–	1.91%	–
CO/N=C(/C(=O)N[C@@H]1C(=O)N2C(C(=O)O)=C(Cn3nnc(C)n3)CS[C@H]12)c1csc(N)n1	–	–	14.3 µM (active)
CC(=O)[C@H]1CC[C@H]2[C@@H]3C=CC4=CC(=O)CC[C@@]4(C)[C@@H]3CC[C@]12C	–	–	inactive
Cc1ccccc1C(=O)N1CC/C(=N\OS(=O)(=O)O)c2ccc(Cl)cc21	inactive	–	–
CN(C)C(=O)CNC(=O)Cc1ccccc1	–	-11.5%	–
COC(=O)C1=C(C)NC(COC(N)=O)=C(C(=O)OC(C)C)C1c1cccc(Cl)c1Cl (stereo not given)	–	-8.27%	–
OC1(c2ccc(Cl)c(C(F)(F)F)c2)CCN(CCCC(c2ccc(F)cc2)c2ccc(F)cc2)CC1	–	-17.7%	–
CC(=O)OCC(=O)Nc1cc(C#N)cc(NC(=O)COC(C)=O)c1Cl	–	-10.7%	–
O=C1CC[C@H](C(=O)N2CCCCC2)N1	–	-1.18%	–
O=C1[C@@H]2[C@H]3CC[C@H](C3)[C@@H]2C(=O)N1CCCCN1CCN(c2ncccn2)CC1	–	-4.3%	–
CCNC(=O)NCCCOc1cccc(CN2CCCCC2)c1	–	0.24%	–
CC(=O)O[C@@H]1C(=O)O[C@@H]2[C@H]1OC(=O)[C@@H]2OC(C)=O	–	-14.3%	–
CN1[C@@H]2CC[C@H]1CC(NC(=O)n1c(=O)[nH]c3ccccc31)C2 (stereo not given in full)	–	-11.5%	–
CCCCNc1ccc(C(=O)OCCN(CC)CC)cc1	inactive	–	–
CC(=O)Nc1ccn(C2COC(COC(=O)c3ccccc3)O2)c(=O)n1 (stereo not given)	–	4.72%	–
O=C(NN1CCCC1)NS(=O)(=O)c1ccc(Cl)cc1	–	-6.36%	–
CCN1C(=O)c2ccccc2C1Nc1ccc(OCCN2CCCCC2)cc1 (stereo not given)	–	0.28%	–
O=C(O)Cc1ccccc1Oc1ccc(Cl)cc1Cl	inactive	–	–
COc1cc(NS(=O)(=O)c2ccc(N)cc2)nc(C)n1	inactive	–	–
CN1CCC(N(Cc2cccs2)c2ccccc2)CC1	–	-0.0408%	–
C=CCOc1cc(Cl)ccc1C(=O)NCCN(CC)CC	–	-15.8%	–
CC(C(O)c1ccccc1)N(C)CCOC(c1ccccc1)c1ccccc1 (stereo not given)	–	-5.51%	–
